{"source": "PubChem BioAssay AID624351", "about": "(Southern Research Specialized Biocontainment Screening …, 2012)", "note": "In all, about 2,400 compounds went through this assay and about 1,400 (58%) were called active.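 Rule for the calls: active = inhibition of 30% or more at any tested dose; inconclusive = primary hits over the limit that were never retested; inactive = the rest.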 So high a share suggests a set chosen from earlier hits. The list shows a part of the results."}
{"assay": "ADP Hunter readout inhibition without MgcRacGAP – biochemical, coupled enzyme counter-screen, artefact control for MgcRacGAP inhibitor project, dose response (AID 624351);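 note: signal is the ADP detection kit reading of free GDP without any GAP enzyme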", "conditions": "fluorescence, no MgcRacGAP; series mostly up to 80 µM"}
{"smiles": "C=C1c2cccc(O)c2C(=O)C2C(=O)[C@]3(O)C(=O)C(C(N)=O)C(=O)[C@@H](N(C)C)[C@@H]3[C@@H](O)[C@H]12", "note": "(stereo partly specified)", "IC50": "inactive"}
{"smiles": "COc1ccc(CCNc2nc(=S)[nH]c3cc(OC)c(OC)cc23)cc1OC", "IC50": "inactive"}
{"smiles": "CC(=O)N1CCN(c2ccc(NCc3ccccc3)cc2)CC1", "IC50": "8.44 µM (active)"}
{"smiles": "CC1=C/C(=C(/c2cc(C)c(O)c(Br)c2)c2ccccc2S(=O)(=O)O)C=C(Br)C1=O", "IC50": "62.4 µM (active)"}
{"smiles": "CCN1CCN(CC(O)COC(c2ccccc2)c2ccccc2C)CC1", "note": "(stereo unspecified)", "IC50": "inactive"}
{"smiles": "Nc1ccc(O)c([N+](=O)[O-])c1", "IC50": "43.9 µM (active)"}
{"smiles": "Cn1c(=O)c2[nH]c(=S)n(Cc3ccccc3)c2n(C)c1=O", "IC50": "18.4 µM (active)"}
{"smiles": "CCN(CC)CCNc1ccc(C)c2sc3ccc(O)cc3c(=O)c12", "IC50": "33.2 µM (active)"}
{"smiles": "O=c1c2ccccc2sn1-c1ccccc1F", "IC50": "inactive"}
{"smiles": "c1cc(CN2CCN(C3CCCCCC3)CC2)ccn1", "IC50": "inactive"}
{"smiles": "O=C(CN1CCN(c2ncccn2)CC1)N1CCCC1", "IC50": "inactive"}
{"smiles": "CC1=C(C)CS(=O)N(S(=O)(=O)c2ccc(Cl)cc2)C1", "note": "(stereo unspecified)", "IC50": "inactive"}
{"smiles": "COc1ccc(NC2CCCN(C(=O)c3ccc(C)c(N4CCNC4=O)c3)C2)cc1", "note": "(stereo unspecified)", "IC50": "inactive"}
{"smiles": "O=C(Nc1ccccc1)C1=C(c2ccccc2)S(=O)(=O)CCS1(=O)=O", "IC50": "inactive"}
{"smiles": "O=C(CN1CCN(Cc2ccccc2)CC1)Nc1ccc(F)c(F)c1", "IC50": "inactive"}
{"smiles": "O=C(CSc1ccc2ccccc2n1)N/N=C/c1ccc(O)cc1", "IC50": "73.6 µM (active)"}
{"smiles": "Cc1sc2ncnc(Nc3ccc(O)cc3)c2c1C", "IC50": "38.2 µM (active)"}
{"smiles": "CSc1ccc(/C=N/Nc2cccc(C(=O)O)c2)cc1", "IC50": "inactive"}
{"smiles": "CCCN1C(=O)/C(=C/c2cc(C)n(C)c2C)SC1=Nc1ccc(OCC)cc1", "IC50": "inactive"}
{"smiles": "COc1cc(CNc2ccc3[nH]c(=O)[nH]c3c2)ccc1OCc1ccccc1", "IC50": "inactive"}
{"smiles": "Cc1ccc(NC(=O)CCC(=O)N/N=C/c2ccc(O)cc2O)cc1", "IC50": "61.8 µM (active)"}
{"smiles": "O=C(CN1CCOCC1)Nc1ccc2c(c1)OCCO2", "IC50": "inactive"}
{"smiles": "COc1cc(CNc2ccc(N3CCOCC3)cc2)cc(Br)c1OC", "IC50": "12.5 µM (active)"}
{"smiles": "c1ccc(CNc2ccc(N3CCOCC3)cc2)cc1", "IC50": "5.39 µM (active)"}
{"smiles": "CN1C(=O)/C(=C/C=C2/CCCN2C)N(C)C1=S", "IC50": "24.6 µM (active)"}
{"smiles": "CN=c1scc(C)n1/N=C/c1ccc(O)cc1", "IC50": "19.3 µM (active)"}
{"smiles": "Nc1cc2c(cc1N)-c1ccccc1C2", "IC50": "55.6 µM (active)"}
{"smiles": "COc1ccc2[nH]c3c(=O)n(CCCCC(=O)N4CCC(C(N)=O)CC4)c(=S)[nH]c3c2c1", "IC50": "53.3 µM (active)"}
{"smiles": "COC(=O)c1[nH]c2ccc(C)cc2c1NC(=O)Oc1ccccc1", "IC50": "inactive"}
{"smiles": "COc1ccc(CN2CCN(c3ccccn3)CC2)c(OC)c1C", "IC50": "inactive"}
{"smiles": "c1csc(CNc2ccc3c(c2)OCCO3)c1", "IC50": "69.2 µM (active)"}
{"smiles": "COc1ccc(CCNCCN2CCOCC2)cc1", "IC50": "inactive"}
{"smiles": "COc1cc(/C=C2\\SC(=S)N(NC(=O)c3ccc(O)cc3)C2=O)ccc1O", "IC50": "79.5 µM (active)"}
{"smiles": "O=[N+]([O-])c1ccccc1OCCNCc1ccccc1", "IC50": "inactive"}
{"smiles": "Cc1ccc2c(C)nc(/N=C(\\N)NC(=O)N3c4ccccc4Sc4ccccc43)nc2c1", "IC50": "inactive"}
{"smiles": "Cc1ccc(S(=O)(=O)Oc2ccc(/C=C3/C(=N)N4C(=NC3=O)SN=C4S(C)(=O)=O)cc2)cc1", "IC50": "inactive"}
{"smiles": "Cc1cccc2sc(NNC(=O)c3cc(=O)c4ccccc4o3)nc12", "IC50": "64.9 µM (active)"}
{"smiles": "CC(=O)Nc1ccc(Nc2ccccc2)cc1", "IC50": "75.5 µM (active)"}
{"smiles": "COc1cc(/C=N/N=C2/SCC(=O)N2c2ccc(O)cc2)ccc1O", "IC50": "48.1 µM (active)"}
{"smiles": "COc1cc(NC(C)CCCNC(C)C)c2ncccc2c1OC", "note": "(stereo unspecified)", "IC50": "inactive"}
{"smiles": "CCCCN(C)C(=O)C1CCN(Cc2ccc(OCc3ccccc3)cc2)CC1", "IC50": "inactive"}
{"smiles": "CC(=O)Nc1ccc(S(=O)(=O)Nc2nc3ccccc3nc2Nc2ccc(C(=O)O)c(O)c2)cc1", "IC50": "inactive"}
{"smiles": "CCN(CC)c1ccc(/C=N/NC(=O)c2ccoc2C)cc1", "IC50": "inactive"}
{"smiles": "N#C/C(=C/c1ccc2c(c1)OCO2)C(=O)Nc1ccc(O)cc1", "IC50": "62.6 µM (active)"}
{"smiles": "C/C(=C\\C(=O)c1ccccc1)Nc1ccc(O)cc1", "IC50": "19.2 µM (active)"}
{"smiles": "O=C(c1ccc(Cl)c(S(=O)(=O)N2CCCCCC2)c1)N1CCN(c2ccc(O)cc2)CC1", "IC50": "34.3 µM (active)"}
{"smiles": "CCOc1ccc(Nc2n[nH]c(=S)s2)cc1", "IC50": "42.5 µM (active)"}
{"smiles": "COc1cc(CNC2CCCCC2OC)cc(OC)c1", "note": "(stereo unspecified)", "IC50": "inactive"}
{"smiles": "Cn1c(N=Nc2ccc(N3CCOCC3)cc2)[n+](C)c2ccccc21", "IC50": "58.3 µM (active)"}
{"smiles": "Cc1cc(OCc2nc3ccccc3s2)ccc1N", "IC50": "63.7 µM (active)"}
{"smiles": "COc1cc(/C=C(\\C#N)C(=O)c2c[nH]c3ccccc23)cc(OC)c1O", "IC50": "51.3 µM (active)"}
{"smiles": "O=C1/C(=C\\c2ccco2)CCC/C1=C\\c1ccco1", "IC50": "inactive"}
{"smiles": "O=C(Nc1ccccn1)c1ccc2ccccc2c1O", "IC50": "78.1 µM (active)"}
{"smiles": "COc1cccc(CNc2ccc(N3CCCCC3)cc2)c1OC", "IC50": "4.01 µM (active)"}
{"smiles": "Oc1ccc(/C=N/NC2=NCCCCC2)c(O)c1", "IC50": "67.6 µM (active)"}
{"smiles": "Nc1ccc2c(c1)Cc1cc(N)c(Cl)cc1-2", "IC50": "8.61 µM (active)"}
{"smiles": "CC1CC(C)CN(CC(=O)NC(c2ccccc2)c2ccccc2)C1", "note": "(stereo unspecified)", "IC50": "inactive"}
{"smiles": "Oc1ccc(N2CCN(C(c3cccs3)c3nnnn3CCc3ccccc3)CC2)cc1", "note": "(stereo unspecified)", "IC50": "45.2 µM (active)"}
{"smiles": "COc1cc2c(cc1N)-c1ccc(N)cc1C2", "IC50": "36.1 µM (active)"}
{"smiles": "CC(C1SC(=S)NC1=O)C1SC(=S)NC1=O", "note": "(stereo unspecified)", "IC50": "inactive"}
{"smiles": "CCC(=O)NC1=C(Cl)C(=O)C(NC(=O)CC)=C(Cl)C1=O", "IC50": "inactive"}
{"smiles": "O=C(Nc1ccc(O)cc1)C1CC=CCC1", "note": "(stereo unspecified)", "IC50": "64.6 µM (active)"}
{"smiles": "COc1ccc(CN2CCN(Cc3ccccc3F)CC2)cc1OC", "IC50": "inactive"}
{"smiles": "CCOCCCNC(=O)/C(C#N)=C/c1ccc([N+](=O)[O-])o1", "IC50": "inactive"}
{"smiles": "C[C@H]1CCC/C=C/[C@@H]2C[C@H](O)C[C@H]2[C@H](O)[C@H](S(=O)c2ccc(O)cc2)CC(=O)O1", "note": "(stereo partly specified)", "IC50": "inactive"}
{"smiles": "COc1cc(/C=C2\\SC(N3CCC(C)CC3)=NC2=O)ccc1O", "IC50": "19.1 µM (active)"}
{"smiles": "Nc1ccc(Nc2nc(-c3ccncc3)cs2)cc1", "IC50": "9.43 µM (active)"}
{"smiles": "NC(=S)N/N=C/c1cccc(O)c1O", "IC50": "32.6 µM (active)"}
{"smiles": "Oc1ccc(Nc2ccnc3cc(Cl)ccc23)cc1", "IC50": "26.3 µM (active)"}
{"smiles": "COc1ccccc1Nc1ccc2c(O)cc(S(=O)(=O)O)cc2c1", "IC50": "inactive"}
{"smiles": "CCOC(=O)/C(C#N)=C\\c1c(OCC)n(CC)c2ccccc12", "IC50": "inactive"}
{"smiles": "COc1cc(CN2CCN(C(=O)c3cccc4ccccc34)CC2)cc(OC)c1OC", "IC50": "inactive"}
{"smiles": "CC(C)(C)N1C(=O)c2ccc(C(=O)Nc3ccc(O)cc3)cc2C1=O", "IC50": "29.7 µM (active)"}
{"smiles": "COc1ccc(CN2CCN(Cc3ccccc3F)CC2)c(OC)c1", "IC50": "inactive"}
{"smiles": "CC(=O)c1ccc(NC(=S)Nc2ccc3[nH]c(=O)[nH]c3c2)cc1", "IC50": "inactive"}
{"smiles": "COCc1cc(S(=O)c2ccc(Cl)cc2)nc(C)n1", "note": "(stereo unspecified)", "IC50": "inactive"}
{"smiles": "COC(=O)C1=C(C)N(CC2CCCO2)C(=O)/C1=C\\c1ccc(O)cc1", "note": "(stereo unspecified)", "IC50": "24.4 µM (active)"}
{"smiles": "COc1ccccc1CNCC(=O)Nc1ccc(N(C)C)cc1", "IC50": "63.3 µM (active)"}
{"smiles": "CN(c1ccccc1)c1ccc(/C=C/[N+](=O)[O-])cc1", "IC50": "inactive"}
{"smiles": "C=CCn1c(SCC(C)=O)nnc1-c1cc(-c2ccccc2)sc1N", "IC50": "50.1 µM (active)"}
{"smiles": "COc1ccc(C2NC(=O)C(C#N)=C(S)N2c2ccccc2)cc1OC", "note": "(stereo unspecified)", "IC50": "inactive"}
{"smiles": "COc1cc(NC(=O)COC(=O)/C=C/c2ccc(O)c(OC)c2)cc(OC)c1", "IC50": "36.1 µM (active)"}
{"smiles": "Cc1cccc(-n2nc3c(c2NC(=O)c2ccco2)CSC3)c1C", "IC50": "inactive"}
{"smiles": "CC(C)COc1ccc(N)cc1OCC(C)C", "IC50": "46.2 µM (active)"}
{"smiles": "COc1cc(/C=N/NC(=O)c2ccc3c(c2)OCO3)ccc1O", "IC50": "31.9 µM (active)"}
{"smiles": "Cc1ccc(C)c(OCCCCN2CCCCC2)c1", "IC50": "inactive"}
{"smiles": "CCCCNCC#CCOc1cc(C)ccc1C(C)C", "IC50": "inactive"}
{"smiles": "Oc1ccc2ccccc2c1Br", "IC50": "15.8 µM (active)"}
{"smiles": "COc1ccc2cc(OCC(=O)NNC(=O)Nc3ccc(F)cc3)ccc2c1", "IC50": "65.5 µM (active)"}
{"smiles": "Oc1ccc(/C=N/Nc2ncnc3nc[nH]c23)cc1", "IC50": "13.2 µM (active)"}
{"smiles": "COc1cc(/C=N/NC(=O)Cc2nnc(NC(=O)c3ccccc3)s2)ccc1O", "IC50": "inactive"}
{"smiles": "CC(=O)NN1C(=O)/C(=C\\c2ccc(Br)o2)SC1=S", "IC50": "inactive"}
{"smiles": "CCOC(=O)C1=C(COC(=O)/C=C/c2ccc(O)c(OC)c2)NC(=O)NC1C", "note": "(stereo unspecified)", "IC50": "53.1 µM (active)"}
{"smiles": "Cc1sc2ncnc(N/N=C/c3ccc(O)cc3)c2c1C", "IC50": "48.3 µM (active)"}
{"smiles": "Fc1ccc(CNc2ccc(N3CCN(Cc4ccccc4)CC3)cc2)cc1", "IC50": "12.3 µM (active)"}
{"smiles": "CC(=O)Oc1ccc2c(=O)c(Oc3ccccc3)coc2c1OC(C)=O", "IC50": "inactive"}
{"smiles": "CCOc1cc(CN2CCN(C(=O)CC(C)C)CC2)ccc1OC", "IC50": "inactive"}
{"smiles": "C=CC[n+]1c(/C=C/c2ccc(OC(C)=O)c(OC)c2)ccc2ccccc21", "IC50": "inactive"}
{"smiles": "CS(=O)(=O)c1ccc2c(c1)sc1nc(=O)c(/C=C3/C=CC(=O)C(O)=C3)c(N)n12", "IC50": "60.1 µM (active)"}
{"smiles": "CCOc1ccc(N)cc1OC", "IC50": "43.1 µM (active)"}
{"smiles": "O=C(c1ccccc1)N1CCN(C2CCCCC2)CC1", "IC50": "inactive"}
{"smiles": "COC(=O)c1ccc(NC(=S)Nc2ccc(O)cc2)cc1", "IC50": "68.1 µM (active)"}
{"smiles": "CC1(C)CC(NC(=O)N2c3ccccc3Sc3ccccc32)CC(C)(C)N1", "IC50": "inactive"}
{"smiles": "CC(=O)N1CCN(c2ccc(NCc3ccc(F)cc3)cc2)CC1", "IC50": "10.9 µM (active)"}
{"smiles": "O=c1c(O)c(-c2ccc(O)c(O)c2)oc2cc(O)ccc12", "IC50": "52.8 µM (active)"}
{"smiles": "CC(C)Oc1ccc(OCCn2c(=S)[nH]c3c(N)ncnc32)cc1", "IC50": "76.4 µM (active)"}
